Data reported in PubChem BioAssay (Tox21).
Results filed as inconclusive are left out. Unmarked numbers belong to inactive results. Calls of active or inactive are those of the source. Calls follow the shape of the dose curve; as a rule, active = well fitted cell-killing curve with a large enough effect in the repeat runs; inconclusive = weak or mixed curves, or effect the other way; inactive = no such curve, though single readings can be large or run the other way.

assay: qHTS assay for identifying genotoxic compounds that show differential cytotoxicity against isogenic chicken DT40 cell lines with known DNA damage response pathways - wild type cell line (AID 743012); details: DT40 wild type chicken cells viability, CellTiter-Glo, 40 h; series mostly up to 68.4 µM; activity change, negative = cytotoxicity: at the top concentration; also: nearly all actives have a fitted effect of over 60% in size
Excerpt: U.S. Tox21 Program National Center for Advancing Translational Sciences [NCATS] NIH Chemical Genomics Center [NCGC] U.S. Environmental Protection Agency [EPA] National Institutes of Environmental Health Sciences [NIEHS] National Toxicology Program [NTP] U.S. Food and Drug Administration [FDA] Tox21 Assay Overview: DNA repair pathways play a critical role in cellular homeostasis by repairing DNA damage induced by endogenous processes and xenobiotics. Isogenic chicken DT40 cell lines deficient in different DNA repair pathways can be used to identify genotoxic compounds and aid in characterizing the nature of the DNA damage induced. Two DNA repair-deficient cell lines with disrupted genes, Rad54/Ku70 or Rev3, were used to screen the Tox21 10K compound library. Possible genotoxicity was based on the presence of a significant increase in cytotoxicity in one or more of the DNA repair-deficient cell lines compared to that observed in the parental DNA repair-proficient cell line. CellTiter Glo viability assay (Promega, Madison, WI) was used to measure cell viability in these cells after compound treatment. This assay includes the data from the wild type cell line.
Tox21 Assay Protocol Summary: 300 DT40 wild type cells in 5 uL/well were dispensed into white, solid-bottom 1536-well plates using a Multidrop Combi (ThermoFisher Scientific, Waltham, MA) dispenser. After the assay plates were incubated at 37 C/5% CO2 for approximately 0.5 hour, 23 nL of compounds dissolved in DMSO, positive controls or DMSO only was transferred into the assay plate by a pintool work station (Kalypsys, San Diego, CA). The assay plates were incubated at 37 C/5% CO2 for 40 hours. After 5 uL per well of CellTiter-Glo reagent was added into each well of the assay plates, the plates were incubated for 30 min at room temperature and the luminescence intensity of the plates was measured using a ViewLux (PerkinElmer, Shelton, CT) plate reader.
% is scaled to controls: 0 for no effect and ±100 for the full control effect; potency is read from the fitted curve at half-maximal effect.

Q: For `CCCCCCOc1ccc(N)cc1`, which Potency is on record?
A: Its Potency is 61.1 µM (active).

Q: Which “activity change, negative = cytotoxicity” value does the source give for `COc1nc(C)nc(NC(=O)NS(=O)(=O)c2ccccc2OCCCl)n1` here?
A: Its value is 3.43%.

Q: Which “activity change, negative = cytotoxicity” value does the source give for `O=S(=O)(O)C(F)(F)F` here?
A: The value was 11.4%.

Q: Which “activity change, negative = cytotoxicity” value does the source give for `CCCc1c2oc(C(=O)O)cc(=O)c2cc2c(=O)cc(C(=O)O)n(CC)c12` here?
A: The value was 0.104%.

Q: For `CCOc1ccc2nc(N)sc2c1`, which “activity change, negative = cytotoxicity” value is on record?
A: Its value is -19.2%.

Q: With `CCC(=O)c1ccc2c(c1)N(CCCN(C)C)c1ccccc1S2` as the compound, how does the Potency read?
A: Its Potency is 4.73 µM (active).

Q: Which “activity change, negative = cytotoxicity” value does the source give for `FC(F)(F)C(F)(F)C(F)(F)C(F)(F)C(F)(F)C(F)(F)C(F)(F)C(F)(F)Br` here?
A: Its value is -1.45%.

Q: For `O=C1CCCCC1C1CCCCC1` (stereo not given), which “activity change, negative = cytotoxicity” value is on record?
A: Its value is 2.4%.

Q: With `CC(C)C(=O)OC/C=C/c1ccccc1` as the compound, how does the “activity change, negative = cytotoxicity” value read?
A: The value was 0.632%.

Q: Which Potency does the source give for `CN1CCN(C2=Nc3ccccc3Oc3ccc(Cl)cc32)CC1` here?
A: Its Potency is 12.7 µM (active).

Q: For `CC(=O)OC(C)OC(C)=O`, which “activity change, negative = cytotoxicity” value is on record?
A: The value was 8.26% [at 95 µM].

Q: Which “activity change, negative = cytotoxicity” value does the source give for `O=C(O)c1cccc(Cl)c1Cl` here?
A: Its value is -2.01%.

Q: For `C=Cc1ccccc1`, which Potency is on record?
A: Its Potency is “inactive”.

Q: For `C=CC(C)(O)CC/C=C(\C)CCC=C(C)C` (stereo not given), which Potency is on record?
A: Its Potency is “inactive”.

Q: Which “activity change, negative = cytotoxicity” value does the source give for `CC(CNC1CCCCC1)OC(=O)c1ccccc1` (stereo not given) here?
A: Its value is -12.5% [at 31.4 µM].

Q: Which “activity change, negative = cytotoxicity” value does the source give for `O=Cc1ccc(F)c(Br)c1` here?
A: Its value is 18.7%.

Q: For `C[C@]12C(=O)OC(=O)[C@H]1[C@H]1C=C[C@@H]2C1`, which “activity change, negative = cytotoxicity” value is on record?
A: The value was -12% [at 95 µM].

Q: Which “activity change, negative = cytotoxicity” value does the source give for `Cc1c(-c2ccccc2)oc2c(C(=O)OCCN3CCCCC3)cccc2c1=O` here?
A: Its value is 2.6% [at 31.4 µM].

Q: For `Cc1ccccc1C(=O)Nc1ccc(C(=O)N2CCCC(O)c3cc(Cl)ccc32)c(C)c1` (stereo not given), which Potency is on record?
A: The Potency was 26.6 µM (active).

Q: Which “activity change, negative = cytotoxicity” value does the source give for `COc1ccc(S(=O)(=O)Nc2nnc(CC(C)C)s2)cc1` here?
A: The value was 14.9%.

Q: With `CCCCNCCCC` as the compound, how does the “activity change, negative = cytotoxicity” value read?
A: Its value is 2.98%.

Q: For `CCC1(C)NC(=O)NC1=O` (stereo not given), which “activity change, negative = cytotoxicity” value is on record?
A: Its value is 15.8%.

Q: With `CC(C)S` as the compound, how does the “activity change, negative = cytotoxicity” value read?
A: The value was 1.79% [at 95 µM].

Q: With `CCCCOc1cc(C(=O)NCCN(CC)CC)c2ccccc2n1` as the compound, how does the Potency read?
A: The Potency was 11.4 µM (active).

Q: Which “activity change, negative = cytotoxicity” value does the source give for `CCN1CC(CCN2CCOCC2)C(c2ccccc2)(c2ccccc2)C1=O` (stereo not given) here?
A: The value was -0.0153%.

Q: For `CC1CN(c2ccccc2)NC1=O` (stereo not given), which “activity change, negative = cytotoxicity” value is on record?
A: The value was -16.3%.

Q: With `O=C(CC(=O)C(F)(F)F)c1ccccc1` as the compound, how does the “activity change, negative = cytotoxicity” value read?
A: The value was -20.7% [at 95 µM].

Q: For `CC/C=C\CCOC(=O)C(C)C`, which “activity change, negative = cytotoxicity” value is on record?
A: Its value is 2.56%.

Q: For `O=C1C=CC(=O)O1`, which “activity change, negative = cytotoxicity” value is on record?
A: The value was 9.99% [at 95 µM].

Q: Which “activity change, negative = cytotoxicity” value does the source give for `CCN(O)CC` here?
A: Its value is -5.62%.

Q: For `CC(C)NCC(O)COc1ccc(CCOCC2CC2)cc1` (stereo not given), which Potency is on record?
A: The Potency was 29.8 µM (active).

Q: Which “activity change, negative = cytotoxicity” value does the source give for `CC1=C2[C@H](/C=C(\C)C(=O)O)CC[C@@H](C)[C@H]2CC1` here?
A: Its value is -2.24% [at 95 µM].

Q: For `CCCCNc1cc(C(=O)O)cc(S(N)(=O)=O)c1Oc1ccccc1`, which “activity change, negative = cytotoxicity” value is on record?
A: Its value is 0.83% [at 31.4 µM].

Q: Which “activity change, negative = cytotoxicity” value does the source give for `Cc1cc(NS(=O)(=O)c2ccc(N)cc2)nc(C)n1` here?
A: Its value is -24%.

Q: With `CCCC1CCC(=O)O1` (stereo not given) as the compound, how does the “activity change, negative = cytotoxicity” value read?
A: The value was 7.78%.

Q: With `CC(C)C[C@H](NC(=O)OCC1c2ccccc2-c2ccccc21)C(=O)O` as the compound, how does the “activity change, negative = cytotoxicity” value read?
A: The value was 19.2%.

Q: With `COC(=O)c1ccc(OC)cc1` as the compound, how does the “activity change, negative = cytotoxicity” value read?
A: Its value is 7.89%.

Q: With `CN(CCCN1c2ccccc2CCc2ccccc21)CC(=O)c1ccc(Cl)cc1` as the compound, how does the Potency read?
A: Its Potency is 9.44 µM (active).

Q: With `CC(=O)Oc1cc(C(C)C)c(OCCN(C)C)cc1C` as the compound, how does the “activity change, negative = cytotoxicity” value read?
A: The value was 10.8% [at 31.4 µM].

Q: For `CN1CCC[C@@H]1Cc1c[nH]c2ccc(CCS(=O)(=O)c3ccccc3)cc12`, which Potency is on record?
A: Its Potency is 26.6 µM (active).
